# Compound activity as filed in PubChem BioAssay.
# Rows were chosen to be rich in hits. Some 2.9% of all compounds tested hit in one or more screens of this group.
# EBV LMP1 NFkB: EBV LMP1-driven NF-kappaB luciferase reporter inhibitors, primary screen, cell-based, luminescence, single point; inhibition, % at 12.5 µM; 0.69% of 350,000 active; LMP1-induced NF-kappaB luciferase reporter cells; in the data active means inhibition above about 41%; inconclusive means no clear call, values can overlap the other calls;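 further: 0% = neutral control wells and 100% = reference inhibitor control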
# Peg3 prom inh: Peg3 promoter-driven luciferase inhibitors, primary screen, cell-based, HeLa, luciferase luminescence; HeLa PEG-Prom luciferase reporter, overnight; inhibition, % at 20 µM; 1.7% of 360,000 active; AID 588405, 2011;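 active means inhibition of at least 50% at 20 µM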
# Shn3 inh set2: reduction of Shn3 3'UTR firefly luciferase signal, primary screen, Schnurri-3 inhibitor project, cell-based, Clone20 osteoblasts, set 2; Clone20 osteoblast Shn3 3'UTR firefly luciferase, 24 h; inhibition, % at 12.5 µM; 0.52% of 360,000 active;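 active means mean inhibition of at least 75% with every replicate also reaching 75%; inconclusive means mean inhibition at least 75% but some replicate below; inactive means mean inhibition below 75%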;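 further: 0% = median of neutral control wells and 100% = pilot-screen positive control compound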
# CF NFkB block: inhibitors of PAF-induced NF-kB signaling, primary screen, cell-based, GFP fluorescence, uHTS | 0.86% of 360,000 active | KKLEB NF-kB-GFP reporter, GFP fluorescence overnight | inhibition, % at 5 µM;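 active means at least 50% inhibition at 5 µM, scaled per plate between neutral and stimulator controls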;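 further: PAF is a Pseudomonas aeruginosa culture filtrate used as stimulus; plate controls were PAF-stimulated DMSO wells for no effect and unstimulated DMSO wells for full effect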
# MITF TRPM1 inh: inhibitors of MITF-dependent TRPM1 promoter reporter, primary screen, cell-based, SK-MEL-5, single point, luciferase | SK-MEL-5 TRPM1 promoter luciferase, 24 h | 0.83% of 330,000 active | inhibition, % at 12.5 µM;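 active means mean inhibition across replicates of 60% or more, whatever share of single replicates reaches that level; inconclusive means some that reach 60%, reason not given; inactive means mean inhibition across replicates below 60%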
# KKLEB cytotox: cytotoxicity in KKLEB CF airway cells, primary screen, cytotoxicity control for CF NF-kB inhibitor project, cell-based, uHTS, fluorescence assay plates. 0.36% of 360,000 active. KKLEB CF airway cells viability, ATPlite luminescence, overnight; active compounds read low; cells stimulated with P. aeruginosa culture filtrate. activity change (cytotoxicity), % at 5 µM;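 active means corrected activity change at or below -50% at 5 µM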
# * marks the source's active call; other numbers are inactive results; ? = inconclusive; . = no result given.
SMILES,EBV LMP1 NFkB,Peg3 prom inh,Shn3 inh set2,CF NFkB block,MITF TRPM1 inh,KKLEB cytotox
CN(C)/C=C(\C=N\OCc1ccc(Cl)cc1Cl)C(=O)Nc1ccc(Cl)c(Cl)c1,-6,11,6,56*,11,-60*
Oc1c(C(Nc2cccc(C(F)(F)F)c2)c2cccnc2)ccc2cccnc12 (centres undefined),7,13,48,-10,-25,-1
OC(c1ccccc1)C(O)C(c1ccccc1)N1CCCCC1 (centres undefined),-8,6,92*,8,-21,-2
Cc1c(CCOC(=O)C23CC4CC(CC(C4)C2)C3)sc[n+]1CC#N,-3,51*,77,76*,20,-63*
CCCCC(=O)NC(c1ccc(C(C)C)cc1)c1ccc2cccnc2c1O (centres undefined),50*,53*,83,-8,70*,-15
Cc1c(C#N)c(NC(=O)CCl)n(Cc2ccc(F)cc2)c1C,-45,58*,39,73*,66*,-58*
CCOC(=O)C1(C)CCCN(C(=O)c2c(-c3ccccc3)noc2C)C1 (centres undefined),.,12,-10,-7,.,-4
CCN1C(=O)/C(=C/N(C)C)c2ccccc21,3,57*,-30,4,14,-3
CCOC(=O)C1(Cc2ccc(OC)cc2)CCN(S(C)(=O)=O)CC1,1,9,1,-1,4,-7
CCCN1C/C(=C/c2ccc3c(c2)OCO3)C(=O)/C(=C/c2ccc3c(c2)OCO3)C1,-59,107*,-10,-39,84*,14
Cn1c(=O)[nH]c(=O)c2c1nc([N+](=O)[O-])n2Cc1ccccc1,95*,117*,98*,109*,93*,-85*
O=S1(=O)CC(N2CCN(CCO)CC2)CN1Cc1cn(Cc2ccccc2C(F)(F)F)nn1 (centres undefined),.,4,-2,-9,.,-14
Cc1ccc(Cl)cc1-c1cc(C(=O)N2CCN(c3ccncc3)CC2)[nH]n1,.,11,7,-15,.,11
COc1ccccc1-c1oc2ccccc2c1C#CC1(N)CCCCC1,-12,72*,-41,8,25,-18
CCN(CC)C(=O)C1=C(C)N(CCCOC)C(=O)C(CC(=O)NC2CCCCC2)C1 (centres undefined),5,-20,-14,11,.,-2
CC(C)Cn1c(N)c(C(=O)COC(=O)c2ccc3c(c2)OCCO3)c(=O)n(C)c1=O,29,0,67,-16,7,0
COc1ccc(-n2nnnc2C(c2ccnc3ccccc23)N2CCN(C/C=C/c3ccccc3)CC2)cc1 (centres undefined),.,9,70,2,.,-8
CC1(C)OC2COC(c3[nH]nc4c(=O)[nH]c(=O)[nH]c34)C2O1 (centres undefined),-1,-7,0,13,.,-7
C#CCOCCOCCOCCNc1nc(N2CCOCC2)nc(N2CCN(C(=O)CCCCCCCCCCNC(=O)[C@@H]([C@H](C)CC)n3cc(CCCCCN)nn3)CC2)n1,-3,53*,2,1,19,8
COc1cc(F)ccc1-c1csc(C(O)c2ccc(F)cc2)n1 (centres undefined),.,-28,7,-21,.,-8
CCCCOC(=O)Cn1c(=O)n(CC(=O)OCCCC)c2ccccc21,2,1,-18,10,5,-5
COC(=O)c1sccc1NC(=O)c1cccc(F)c1,-5,19,9,-12,22,-3
CCOC(=O)/C(=C\c1ccc(Cl)cc1)c1nc2sc(C)c(C)c2c(=O)[nH]1,6,108*,23,80*,78*,-57*
O=C(Cn1nnc(-c2ccccc2)n1)N/N=C/c1cc([N+](=O)[O-])c(Cl)cc1Cl,-2,50*,-8,-13,12,7
Cc1cccc(NC(=O)c2ccc(Cl)c(S(=O)(=O)N3CCc4ccccc43)c2)n1,12,16,42,-2,14,12
SMILES,EBV LMP1 NFkB,Peg3 prom inh,Shn3 inh set2,CF NFkB block,MITF TRPM1 inh,KKLEB cytotox
Cc1cc(Cl)c2oc(C(=O)N3CCN(c4ccncc4)CC3)c(C)c2c1,-21,92*,66,18,-3,-12
Oc1ccc(Nc2nc(N3CCCC3)c3ccccc3n2)cc1,-12,100*,9,-65,28,-4
CCC(C)Nc1nc(-c2ccccn2)nc2ccccc12 (centres undefined),48*,32,?,6,27,-4
COCC1CCN(C(=O)c2cc(COc3ccc4c(c3)CCCC4)on2)C1 (centres undefined),-4,-23,2,6,3,-11
Cc1ccc(NC2=C/C(=N/S(=O)(=O)c3cccs3)c3ccccc3C2=O)cc1,80*,-88,97*,80*,105*,-70*
COc1ccc(CNC(=O)c2cccc3c(-c4cccnc4)coc23)cc1OC,.,19,88*,14,.,-7
Cc1ccc(NC(=O)[C@@H]2O[C@H](CO)[C@@H](O)[C@H]2O)cc1C(F)(F)F,.,-20,-16,-5,.,8
CCc1ccc(NC(=O)c2cnc(N3CCN(c4ccccn4)CC3)c3ccccc23)cc1,18,65*,56,23,43,-14
COc1cccc(CNc2nc3cc(C(C)=C(C)C)sc3c(=O)n2C)c1,.,-9,2,1,.,2
CCCc1nnc(SCc2ccc(OCC)cc2)n1N,77*,8,-8,12,9,-2
COc1ccc([C@H]2C[C@@H](n3cc(-c4ccc(F)cc4)nn3)[C@H](O)CN2C(=O)C2CCCCC2)cc1,7,10,-9,-28,.,5
CCC(NC(=O)Nc1nnc(C(F)(F)F)s1)(C(F)(F)F)C(F)(F)F,46*,33,83,58*,47,-51*
Cc1ccc(OCC(=O)Nc2ccc(Cl)cc2)c(-n2nc3ccccc3n2)c1,-58,48,30,70*,-4,-70*
OC(c1ccc(F)cc1)c1nc(-c2ccc(Cl)cc2)cs1 (centres undefined),.,-110,-15,-36,.,13
COc1cccc(C(C)(O)c2nc(-c3cccs3)cs2)c1 (centres undefined),.,-1,-43,4,.,7
O=C(COC(=O)/C=C/c1ccc(OC(F)F)cc1)Nc1ccc2[nH]c(=O)[nH]c2c1,-28,18,97*,-6,-10,1
CC(CC(=O)N1CCN(c2cccc(Cl)c2)CC1)S(=O)(=O)c1ccc2c(c1)NC(=O)CO2 (centres undefined),22,16,89*,-3,25,-1
